Measurements from PubChem BioAssay (NCI).
About 79,000 compounds went through this panel and 15% of them were active in at least one assay; those are over-represented in the sample as a whole. The source made the active and inactive calls. No stated cut-off is given here; in the data, active means growth inhibition above about 70%; inactive means the rest.

Assays:
[1] = NCI Yeast Anticancer Drug Screen. Data for the rad50 strain (AID 155);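 further: 0% = growth of vehicle-only cultures of the same strain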; conditions: S. cerevisiae rad50 strain growth inhibition; at 50.0 µM; stronger effect = higher value
Outline: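 Relative growth inhibition (compound vs vehicle) was measured in yeast with a defined repair-gene alteration.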

[2] = NCI Yeast Anticancer Drug Screen. Data for the mec2-1 strain (AID 157); conditions: S. cerevisiae mec2-1 strain, at 50.0 µM, stronger effect = higher value
Outline: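 Test agents were screened against the mec2-1 yeast strain, with defined DNA repair or cell cycle alteration. Growth was scored as inhibition against vehicle-only controls.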

[3] = NCI Yeast Anticancer Drug Screen. Data for the sgs1 mgt1 strain (AID 161);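 further: 0% = growth of cultures given vehicle only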; conditions: S. cerevisiae sgs1 mgt1 strain, at 50.0 µM, stronger effect = higher value
Outline: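 Read-out: growth inhibition vs vehicle controls. Cells: mutant yeast strain deficient in DNA damage repair.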

[4] = NCI Yeast Anticancer Drug Screen. Data for the cln2 rad14 strain (AID 165);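 further: 0% = growth equal to vehicle treated cultures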; conditions: S. cerevisiae cln2 rad14 strain, at 50.0 µM, stronger effect = higher value
Outline: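 Growth of compound-exposed yeast (cln2 rad14 genotype) measured and expressed as inhibition relative to vehicle.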

[5] = NCI Yeast Anticancer Drug Screen. Data for the bub3 strain (AID 167); conditions: S. cerevisiae bub3 mutant strain, at 50.0 µM, stronger effect = higher value
Outline: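 Screening used yeast with an engineered genetic alteration affecting cell cycle control. Compound-exposed cultures were compared with vehicle cultures, and reduced growth was taken as inhibition.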

[6] = NCI Yeast Anticancer Drug Screen. Data for the mlh1 rad18 strain (AID 175); conditions: S. cerevisiae mlh1 rad18 strain growth inhibition; at 50.0 µM; stronger effect = higher value
Outline: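 In this whole-cell yeast screen, a strain with altered DNA damage repair is challenged with compound, and its growth is measured against matched vehicle-treated controls.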

Measured: growth inhibition

O=[N+]([O-])c1ccccc1N=N/C(Cc1ccccc1)=N\Nc1ccccc1
inactive: [1] 10.8% | [2] 19.9% | [3] -8.25% | [4] 11.6% | [5] -12.6% | [6] -17.8%

COc1cc(OC)c(N=Nc2c(O)n(C)c(=O)n(C)c2=O)cc1Cl
inactive: [1] 6.45% | [2] -17.8% | [3] 14.6% | [4] 3.85% | [5] 10.6% | [6] 1%

Cc1nc(-c2ccccc2)[nH]c(=O)c1Cc1cc2c(cc1O)OCC2
inactive: [1] 21.8% | [2] 6.6% | [3] 6.9% | [4] -12.2% | [5] -7.85% | [6] 8.4%

COC(=O)C1=CON2C3CC4CC(C3)CC(C4)C12C (stereo unspecified)
inactive: [1] -2% | [2] -30.6% | [3] -8.95% | [4] -14.2% | [5] -18.4% | [6] -5.9%

CC(=Nc1ccc(Cl)cc1)c1ccncc1
inactive: [1] -31.9% | [2] -14.5% | [3] -14.8% | [4] -6.4% | [5] 1.3% | [6] -1.8%

CN(C)CCNc1nnc(NCCN(C)C)c2cc3ccccc3cc12
inactive: [1] -0.7% | [2] 27.3% | [3] -2.45% | [4] 10.5% | [5] -1.4% | [6] 7.45%

CN(C)C(=S)SCCC(=O)O
inactive: [1] 3.05% | [2] -4.3% | [3] 6.05% | [4] 8.5% | [5] -2.65% | [6] -8.2%

CCC1CN2CCc3cc(OC)c(OC)cc3C2CC1(O)C#N (stereo unspecified)
inactive: [1] 9.9% | [2] 18.9% | [3] -5.9% | [4] 0.6% | [5] 12.8% | [6] 39%

Cc1nc(N/N=C/c2ccccc2Cl)[nH]c(=O)c1CCO
inactive: [1] -18.9% | [2] -2.8% | [3] -17.4% | [4] 12.2% | [5] -30.2% | [6] 4.15%

CC(C)(C)C1=CC(=N/N=c2\scc(-c3ccccc3)n2Cc2ccccc2)C=C(C(C)(C)C)C1=O
inactive: [1] 17.4% | [2] -4.6% | [3] -5.35% | [4] -29.5% | [5] -11.6% | [6] -2.6%

C=CCn1c(=S)sc2ccccc21
inactive: [1] 14.8% | [2] 13.3% | [3] 12.8% | [4] 17.7% | [5] -7.65% | [6] -1.95%

CNc1nc(NC)nc(-c2ccccc2)n1
inactive: [1] -25.2% | [2] -16.1% | [3] -26.9% | [4] -55% | [5] -22.6% | [6] -22.9%

CN1CC(O)C(C(=O)NC23CC4CC(CC(C4)C2)C3)C1 (stereo unspecified)
inactive: [1] 30.8% | [2] 4.15% | [3] 11.8% | [4] 14.1% | [5] 10.4% | [6] 30.2%

CC(=O)OCC(OC(C)=O)C(OC(C)=O)C(/C=C/[N+](=O)[O-])OC(C)=O (stereo unspecified)
inactive: [1] 9.9% | [2] 3.65% | [3] 2.4% | [4] -24.6% | [5] -3.4% | [6] -2.05%

CN1CCS(=O)(=O)CC1
inactive: [1] 5.4% | [2] -40% | [3] -17.6% | [4] -2.55% | [5] 1.75% | [6] 5.05%

Cc1[nH]c(=O)n2c(C)nnc2c1C(=O)Nc1cc(Cl)cc(Cl)c1
inactive: [1] 15.2% | [2] -0.45% | [3] 39% | [4] 18.4% | [5] 7.5% | [6] 31.2%

O=C(O)c1ccccc1C(=O)OCC1CCc2ccccc2C1 (stereo unspecified)
inactive: [1] 5.45% | [2] 26.8% | [3] 28.3% | [4] 33% | [5] 51.4% | [6] 9.2%

NC(=O)Oc1ccc(Cc2ccccc2)cc1
inactive: [1] -20.7% | [2] -43.2% | [3] -12.6% | [4] -8.95% | [5] -40.4% | [6] -5.05%

CC(COc1ccccc1)OC(=O)CCl (stereo unspecified)
inactive: [1] 0.75% | [2] 5.6% | [3] -6.65% | [4] -16.9% | [5] -16.5% | [6] 27.6%

CC1(C)OCC2OC(O)C(OS(=O)(=O)c3ccc([N+](=O)[O-])cc3)C2O1 (stereo unspecified)
inactive: [1] -5.5% | [2] -2.55% | [3] -0.5% | [4] -33% | [5] -10.9% | [6] -30.3%

O=C1C2C(C(=O)N1c1ccccc1)C1(c3ccccc3)CCC2(C(=O)c2ccccc2)O1 (stereo unspecified)
inactive: [1] 56.4% | [2] -14.3% | [3] 39.6% | [4] -16.4% | [5] 9.05% | [6] 23.4%

C[N+]1(C)N=C(c2ccccc2)C=C1[O-]
inactive: [1] 13.4% | [2] -9.75% | [3] -6.65% | [4] -53.9% | [5] -2.5% | [6] -3.85%

COc1cnc(NS(=O)(=O)c2ccc(N)cc2)nc1
inactive: [1] -12.2% | [2] -9.8% | [3] -9.45% | [4] 10.2% | [5] -10% | [6] -7.2%

Nc1ncnc(N)c1NC(=O)c1ccc(SCc2ccccc2)cc1
inactive: [1] -7.15% | [2] 20.9% | [3] 27.5% | [4] -21.2% | [5] 22.5% | [6] 22.2%

O=C1C2C3CCC(O3)C2C(=O)N1Cc1ccccc1CN1C(=O)C2C3CCC(O3)C2C1=O (stereo unspecified)
active: [1] 82% | [2] 95.2% | [3] 89.2% | [4] 98.6% | [5] 98.1% | [6] 95.8%

CC(C)CCC[C@@H](C)[C@H]1CC[C@H]2[C@@H]3CC=C4C[C@@H]([n+]5ccccc5)CC[C@]4(C)[C@H]3CC[C@]12C
inactive: [1] -2.45% | [2] -9.8% | [3] 0.95% | [4] 8.15% | [5] -14.1% | [6] -7.55%

C/C(=N/NC(N)=O)C1c2ccccc2Cc2ccccc21
inactive: [1] 18.1% | [2] -2.25% | [3] 4.85% | [4] -0.3% | [5] 16.9% | [6] -8.15%

Cc1cc(C)n(-c2ccnc(-n3nc(C)cc3C)n2)n1
inactive: [1] 22% | [2] 23.9% | [3] 33.9% | [4] 7.7% | [5] 21.6% | [6] 40.3%

Cc1cc2c(=O)c3ccccc3oc2c(C#N)c1C
inactive: [1] 19.6% | [2] 8.25% | [3] 9.2% | [4] -15.4% | [5] 18.3% | [6] 16.9%

O=C(/C=C/c1ccccc1)Sc1ccccc1
inactive: [1] -2% | [2] -7.6% | [3] 13.2% | [4] -1.75% | [5] -8.1% | [6] 1.65%

Nc1cc(Cc2ccccc2)ccc1O
inactive: [1] 42.5% | [2] 25.8% | [3] 58.8% | [4] 18.8% | [5] 31.2% | [6] 46.7%

Cc1cccc(NC(=O)/C=C/c2ccc(N(CCC#N)CCC#N)cc2C)c1
inactive: [1] 9.15% | [2] 7.25% | [3] -6% | [4] 6.6% | [5] 40.4% | [6] 19.9%

CCC1=NO[C@@H](C(=O)OCc2ccccc2)[C@H]1C
inactive: [1] -12.2% | [2] 5.25% | [3] -7.2% | [4] -29.2% | [5] 9.15% | [6] -21.4%

C/C(=C\C(=O)c1cccc([N+](=O)[O-])c1)c1cccc([N+](=O)[O-])c1
inactive: [1] 1.35% | [2] 15.3% | [3] 0.7% | [4] -21.6% | [5] 2.6% | [6] 29.6%

CCOC(=O)C1=C(C)Oc2cc3c(cc2C1c1cc(OC)c(O)c(OC)c1)OCO3 (stereo unspecified)
inactive: [1] 33.8% | [2] 1.65% | [3] 38.5% | [4] 9.75% | [5] 27.4% | [6] 50.5%

CC1SC2=NC3=C(c4ccccc4C3=O)C(c3ccccc3Cl)N2C1=O (stereo unspecified)
inactive: [1] 15.8% | [2] 8.75% | [3] 8.55% | [4] 4.95% | [5] 17.9% | [6] 23.3%

Cc1ccc[nH]c1=O
inactive: [1] -9.9% | [2] -15.1% | [3] -0.6% | [4] -8.05% | [5] -8.45% | [6] 2.4%

CCOC(=O)CC(=O)Cc1oc2c(C(C)=O)c(O)c(C)c(O)c2c1C
inactive: [1] -0.8% | [2] 7% | [3] -0.2% | [4] 6.05% | [5] 2.85% | [6] 14.8%

COc1ccc(C2OC(=N)C(=S)N2C)cc1O (stereo unspecified)
inactive: [1] -5.9% | [2] -15.6% | [3] -13.2% | [4] -22.7% | [5] 2.5% | [6] -4.15%

COC(=O)C(=[N+]=[N-])C(=O)c1ccccc1
inactive: [1] 10.1% | [2] 1.05% | [3] -1.3% | [4] 4.65% | [5] -3.6% | [6] 6.9%

CN(C)c1ccc(C(=C2C=CC(=[N+](C)C)C=C2)c2c(O)c(S(=O)(=O)[O-])cc3cc(S(=O)(=O)O)ccc23)cc1
inactive: [1] 1.4% | [2] -21.5% | [3] -41.5% | [4] 15.1% | [5] -14.6% | [6] 27.1%
